Calls of active or inactive are those of the source. Unless noted, the rule behind the calls is not given here.
What was measured:
[1] = system: XIP peptide (Xip251-270) binding; test: small-molecule binders of XIP peptide, primary screen, biochemical, small-molecule microarray, fluorescence 635/667 nm, 0.1 µg/mL protein (AID 1182); settings: fluorescent protein binding, 635 nm, higher = more signal, called active from +8 up or from −8 down
XIP peptide (Xip251-270) = test: small-molecule binders of XIP peptide, primary screen, biochemical, small-molecule microarray, fluorescence 635/667 nm, 0.5 µg/mL protein (AID 1183); settings: small-molecule microarray binding, fluorescence 635 nm; higher = more signal
[2] = Plasmodium falciparum growth inhibition, primary screen, strain 3D7, DAPI fluorescence, 100 nL (AID 1184);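 note: parasites grown inside human red blood cells in medium with human serum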; settings: P. falciparum 3D7 growth, 3 d, higher = more signal
[3] = target: Homeobox protein Hox-A13 (Mus musculus) (UniProt Q62424); test: inhibitors of HoxA13-DNA binding, primary screen, biochemical, fluorescence polarization, labeled oligonucleotide (AID 1185); settings: 15 min, higher = more signal, called active from +8 up or from −8 down
[4] = inhibitors of hydroxyurea-induced Chk1 phosphorylation, primary screen, imaging, HeLa, phospho-Chk1 antibody, percent positive cells (AID 1186); settings: hydroxyurea-induced phospho-Chk1 immunofluorescence imaging, higher = more signal
[5] = inhibitors of hydroxyurea-induced Chk1 phosphorylation, primary screen, imaging, HeLa, phospho-Chk1 nuclear intensity (AID 1187); settings: hydroxyurea-induced phospho-Chk1 immunofluorescence imaging, higher = more signal

Homeobox protein Hox-A13 (Mus musculus), sequence (Q62424 whole entry, looked up): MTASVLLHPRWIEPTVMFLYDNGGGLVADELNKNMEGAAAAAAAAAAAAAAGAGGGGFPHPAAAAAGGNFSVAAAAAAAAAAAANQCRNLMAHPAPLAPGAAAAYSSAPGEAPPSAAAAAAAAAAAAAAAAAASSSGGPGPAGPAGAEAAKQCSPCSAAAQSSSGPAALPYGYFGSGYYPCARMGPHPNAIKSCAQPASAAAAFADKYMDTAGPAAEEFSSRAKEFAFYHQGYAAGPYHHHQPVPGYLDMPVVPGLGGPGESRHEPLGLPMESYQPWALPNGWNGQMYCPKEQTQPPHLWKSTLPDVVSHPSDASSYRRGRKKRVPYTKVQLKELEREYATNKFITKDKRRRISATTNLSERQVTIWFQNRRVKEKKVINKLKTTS

| SMILES | composite z-score [1] | composite z-score (XIP peptide (Xip251-270)) | z-score [2] | z-score [3] | z-score [4] | z-score [5] |
| --- | --- | --- | --- | --- | --- | --- |
| [N-]=[N+]=Nc1ccccc1[C@H]1OC(c2ccc(OCCCO)cc2)=N[C@@]1(CCS(=O)(=O)c1ccccc1)C(=O)N1CCCCC1 | 0.154 (inactive) | 0.755 | -2.19 | -1.18 (inactive) | -0.483 (inactive) | -0.458 (inactive) |
| O=C1O[C@@H](c2ccccc2)[C@@H](c2ccccc2)N2[C@@H](c3ccccc3OCCO)[C@]3(C(=O)Nc4ccc(C#CCCO)cc43)[C@@H](C(=O)Nc3nc4ccccc4s3)[C@H]12 | 0.767 (inactive) | 0.698 | -2.14 | -2.2 (inactive) | -0.0607 (inactive) | 0.0274 (inactive) |
| CN1C(=O)C2C(C1=O)C1C=C(c3ccc(CO)cc3)C2C(c2cccs2)N1Cc1cccc(OC(F)(F)F)c1 (stereo not drawn) | 0.94 (inactive) | 0.591 | -3.19 | -8.09 (active) | -0.384 (inactive) | -0.0226 (inactive) |
| CCOC(=O)[C@H]1C/C=C/C[C@H](C(=O)OCC)C(=O)O[C@H]2[C@@H](OC)O[C@H](CO)[C@@H](OC(=O)CCc3ccccc3)[C@@H]2OC1=O | -0.0432 (inactive) | 0.486 | -1.24 | -2.57 (inactive) | -0.0591 (inactive) | -0.23 (inactive) |
| O=C(O)[C@H]1C[C@H]2C(=O)N3CCC[C@H]3C(=O)N2[C@H]1c1cccc(OCCO)c1 | 0.25 (inactive) | 0.335 | -0.0612 | -3.62 (inactive) | -0.217 (inactive) | 0.0679 (inactive) |
| O=c1cccc(-c2ccc(C(F)(F)F)cc2)o1 | 0.338 (inactive) | -0.256 | 1.39 | -1.7 (inactive) | 0.264 (inactive) | 0.197 (inactive) |
| COC(=O)[C@@]1(Cc2ccccc2)[C@H]2c3cc(C(=O)N4CCCC4)n(Cc4cc(F)cc5c4OCOC5)c3C[C@H]2CN1C(=O)c1ccccc1 | 0.766 (inactive) | 0.828 | -1.65 | -5.42 (inactive) | 0.189 (inactive) | 0.435 (inactive) |
| CCN(CC)c1ccc(N2CC=CC34O[C@@H]5/C=C\CCC(C)OC(=O)C5[C@H]3C(=O)N(CCO)[C@@H]4C2=O)cc1 (stereo partly drawn) | 1.27 (inactive) | 0.461 | -1.23 | -5.86 (inactive) | 0.695 (inactive) | 0.21 (inactive) |
| Cc1ccc(S[C@]2(C(=O)NCC(F)(F)F)CC(=O)N(Cc3ccccc3)[C@@H]2c2ccc(CO)cc2)cc1 | 1.02 (inactive) | 0.5 | -1.57 | -3.77 (inactive) | -0.336 (inactive) | -0.603 (inactive) |
| CN(C)CCCNC(=O)[C@@]1(c2ccc([N+](=O)[O-])cc2)CC(=O)N(CC23CC4CC(CC(C4)C2)C3)[C@@H]1c1ccc(CO)cc1 | 1.13 (inactive) | 0.843 | -2.4 | 7.52 (inactive) | -0.451 (inactive) | -0.75 (inactive) |
| Cc1ccc(S[C@]2(C(=O)NC(C)C)CC(=O)N(Cc3ccccc3C(F)(F)F)[C@@H]2c2ccc(CO)cc2I)cc1 | 0.136 (inactive) | 0.582 | -1.14 | -1.9 (inactive) | 0.0101 (inactive) | 0.293 (inactive) |
| CC(C)N1CC=CC23O[C@@H]4C=CCOC(=O)[C@@H]4[C@H]2C(=O)N(C(C)CO)[C@@H]3C1=O (stereo partly drawn) | -0.409 (inactive) | 0.291 | 0.383 | -3.67 (inactive) | 0.113 (inactive) | -0.0881 (inactive) |
| O=C(O)[C@H](Cc1ccccc1)n1cc(-c2ccccn2)nn1 | 0.355 (inactive) | 0.32 | 0.214 | -0.876 (inactive) | 0.721 (inactive) | 0.662 (inactive) |
| COC(=O)Cn1c(C(=O)N2CCCC2)cc2c1C[C@H]1CN(C(=O)c3ccccc3)[C@@](Cc3ccc(F)cc3)(C(=O)OC)[C@@H]21 | 0.243 (inactive) | 0.513 | 0.554 | -5.15 (inactive) | -1.49 (inactive) | -1.37 (inactive) |
| C=C(CCCC)/C(=C/C[C@@H](OC(C)=O)c1ccc(CO)o1)c1cc(C(=O)OC)ccc1OC | 0.207 (inactive) | 0.778 | -0.597 | -4.83 (inactive) | 0.19 (inactive) | 0.471 (inactive) |
| COc1cc(OC)c(C(O)C2C=CC3C(=O)N(c4ccccc4)C(=O)C3N2Nc2ccc(C#N)cc2)cc1Br (stereo not drawn) | 3.12 (inactive) | 0.796 | -0.365 | -3.36 (inactive) | -0.002 (inactive) | -0.795 (inactive) |
| CON(C)C(=O)C=C1C[C@@H](c2cccc(Cl)c2)O[C@@H](c2cccc(Cl)c2)O1 | 2.75 (inactive) | 0.454 | -2 | -3.48 (inactive) | -0.0938 (inactive) | -0.0296 (inactive) |

| SMILES | composite z-score [1] | composite z-score (XIP peptide (Xip251-270)) | z-score [2] | z-score [3] | z-score [4] | z-score [5] |
| --- | --- | --- | --- | --- | --- | --- |
| CC(C)CN1C(=O)[C@@]2(Cc3ccccc31)c1ccccc1C(=O)N(Cc1ccccc1C(F)(F)F)[C@H]2c1ccc(CO)cc1 | -0.334 (inactive) | -0.0449 | -0.141 | 0.0026 (inactive) | -0.417 (inactive) | -0.408 (inactive) |
| C#CCNC(=O)[C@H](Cc1ccccc1)NC(=O)[C@@H](N=[N+]=[N-])C(C)C | 0.056 (inactive) | 0.262 | -0.765 | -0.747 (inactive) | 0.744 (inactive) | 0.815 (inactive) |
| COc1ccccc1CN1C(=O)c2ccccc2[C@@H](C(=O)NC(C)C)[C@@H]1c1ccc(CO)cc1 | 0.0282 (inactive) | 0.905 | -0.425 | -1.9 (inactive) | 0.19 (inactive) | 0.686 (inactive) |
| COc1ccc(C(O)C2C=CC3C(=O)N(c4ccccc4)C(=O)C3N2Nc2ccc(C#N)cc2)c2ccccc12 (stereo not drawn) | 1.41 (inactive) | 0.728 | -0.683 | 0.744 (inactive) | -0.294 (inactive) | -0.468 (inactive) |
| Cc1c(NC(=O)/C(C#N)=C/C=C/c2ccccc2[N+](=O)[O-])c(=O)n(-c2ccccc2)n1C | 4.09 (inactive) | 0.552 | -0.758 | -3.54 (inactive) | 0.432 (inactive) | 0.721 (inactive) |
| O=C1c2ccccc2[C@@]2(Cc3ccccc3N(C3CC3)C2=O)[C@H](c2ccc(CO)cc2)N1C1CCCCC1 | -0.241 (inactive) | -0.76 | -0.323 | -2.14 (inactive) | 0.353 (inactive) | 0.349 (inactive) |
| CC(C)(C)N1CC=CC23O[C@@H]4C=CCOC(=O)[C@@H]4[C@H]2C(=O)N(CCCO)[C@@H]3C1=O (stereo partly drawn) | -0.466 (inactive) | -0.825 | -1.87 | -3.12 (inactive) | -0.263 (inactive) | -0.327 (inactive) |
| CC=CC(O)C1C=CC2C(=O)N(c3ccccc3)C(=O)C2N1Nc1ccccc1 (stereo not drawn) | 0.228 (inactive) | 0.813 | -0.0445 | -4.14 (inactive) | 0.0716 (inactive) | -0.167 (inactive) |
| COC(=O)C[C@H]1O[C@]2(C(=O)N(C)c3ccccc32)[C@@H](C)[C@@H]1[Si](C)(C)c1ccc(C)cc1 | 0.611 (inactive) | 0.336 | -2.09 | -5.95 (inactive) | 0.0207 (inactive) | 0.0333 (inactive) |
| CO[C@H]1O[C@H](CO)[C@@H](OC(=O)Nc2ccccc2-c2ccccc2)[C@H](OC(=O)Nc2ccc3c(c2)OCO3)[C@@H]1OC(=O)Nc1ccc2c(c1)OCO2 | 0.882 (inactive) | 0.801 | -2.17 | -3.65 (inactive) | -0.0753 (inactive) | 0.24 (inactive) |
| CC=CC(O)C1C=CC2C(=O)N(C)C(=O)C2N1Nc1ccc([N+](=O)[O-])cc1[N+](=O)[O-] (stereo not drawn) | 0.32 (inactive) | 0.266 | 0.619 | -0.734 (inactive) | -0.0994 (inactive) | -0.104 (inactive) |
| Cc1ccc(S[C@]2(C(=O)NC(C)C)CC(=O)N(C3Cc4ccccc4C3)[C@@H]2c2ccc(CO)cc2I)cc1 | -0.325 (inactive) | 0.86 | -0.619 | -2.24 (inactive) | 0.425 (inactive) | 0.191 (inactive) |
| Cc1ccc(S[C@]2(C(=O)NCCN3CCOCC3)CC(=O)N(Cc3ccccc3C(F)(F)F)[C@@H]2c2ccc(CO)cc2I)cc1 | 0.109 (inactive) | 0.895 | -0.701 | -3.32 (inactive) | 0.354 (inactive) | 0.873 (inactive) |
| COc1c(C)cc(-c2cc3c(c(Cc4ccccc4)n2)[Si](C(C)C)(C(C)C)OC3)cc1C | -0.337 (inactive) | -0.0392 | -2.74 | 0.472 (inactive) | -0.142 (inactive) | 0.135 (inactive) |
| CC(=O)NCCCC[C@@H]1NC(=O)[C@@H]2C[C@H](C(=O)O)[C@H](c3ccc(O)cc3)N2C1=O | 3.54 (inactive) | -0.0306 | 0.174 | -2.19 (inactive) | 0.318 (inactive) | 0.202 (inactive) |
| CCCN1C(=O)[C@]2(Cc3ccccc3)N=C(c3ccc(OCCCO)cc3)O[C@@H]2c2ccccc21 | -0.116 (inactive) | 0.594 | -2.26 | -4.81 (inactive) | -0.143 (inactive) | 0.231 (inactive) |

From PubChem BioAssay
